Source: PubChem (National Center for Advancing Translational Sciences (NCATS))
EPAC2 antag – validation of human EPAC2 antagonists | Q8WZA2 | 1.7% of 16,000 active | AID 1645886 | Potency, µM (top dose mostly 112 µM), inactives show at the top dose activity, negative = inhibition, actives largely listed as inhibitors | EPAC2 Rap1B BODIPY-GDP exchange, fluorescence;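 note: 100% = activation by cAMP agonist control; nearly all actives have a fitted effect of over 40% in size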
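Fluorescent exchange read-out: 100 nM EPAC2 with 250 nM RAP1B–BODIPY-GDP and 50 uM GDP; BODIPY-GDP release lowers fluorescence. Read at 480/540 nm every 5 min for 30 min at room temperature; normalized to 6.5 mM cAMP.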
EPAC1 ag val – validation of human EPAC1 agonists | O95398 | EPAC1 Rap1b BODIPY-GDP exchange, fluorescence | Potency, µM, for inactives: max response, positive = active, most hits filed as activators | 1% of 16,000 active | AID 1645883; note: nearly all actives have a fitted effect of over 70% in size
Target sequence (O95398 whole entry, looked up): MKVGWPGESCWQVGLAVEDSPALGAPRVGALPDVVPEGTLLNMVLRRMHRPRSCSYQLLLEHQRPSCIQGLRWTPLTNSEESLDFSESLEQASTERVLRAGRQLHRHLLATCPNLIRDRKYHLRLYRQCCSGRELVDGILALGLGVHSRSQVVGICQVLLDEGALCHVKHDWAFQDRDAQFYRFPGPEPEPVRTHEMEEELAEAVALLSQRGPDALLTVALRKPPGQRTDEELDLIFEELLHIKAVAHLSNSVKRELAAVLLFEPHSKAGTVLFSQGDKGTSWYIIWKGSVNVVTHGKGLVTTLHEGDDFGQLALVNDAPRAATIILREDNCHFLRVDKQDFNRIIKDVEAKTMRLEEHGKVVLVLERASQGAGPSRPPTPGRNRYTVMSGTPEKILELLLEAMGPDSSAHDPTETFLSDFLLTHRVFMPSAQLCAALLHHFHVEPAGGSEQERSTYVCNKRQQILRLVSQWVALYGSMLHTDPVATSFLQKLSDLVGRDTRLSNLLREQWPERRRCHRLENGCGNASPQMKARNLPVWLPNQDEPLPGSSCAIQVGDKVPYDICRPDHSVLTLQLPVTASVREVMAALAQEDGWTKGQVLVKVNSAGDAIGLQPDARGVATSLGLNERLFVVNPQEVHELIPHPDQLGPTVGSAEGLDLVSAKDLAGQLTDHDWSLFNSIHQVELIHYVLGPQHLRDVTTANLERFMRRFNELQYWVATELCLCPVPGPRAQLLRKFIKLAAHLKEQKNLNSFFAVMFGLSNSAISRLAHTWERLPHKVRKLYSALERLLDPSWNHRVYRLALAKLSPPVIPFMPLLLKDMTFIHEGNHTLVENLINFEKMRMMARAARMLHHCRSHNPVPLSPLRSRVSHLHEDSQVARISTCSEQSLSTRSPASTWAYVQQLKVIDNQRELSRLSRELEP
* = called active by the depositor; i = inactive; ? = inconclusive; nt = not tested or not shown; ! = not active in a repeat. The list is not random: actives were taken first. Their share in the collection is about 3.1%. Calls come from the whole dose curve; as a rule, active = well fitted curve in the direction sought with a large enough effect; inconclusive = small, poorly fitted or top-dose-only effect, or another doubt; inactive = no such curve, though single readings can be large; an effect the other way counts as inactive or inconclusive. Unless noted, % is set by controls: 0 for no effect and ±100 for the full control effect; potency is the fitted concentration of half-maximal effect.

SMILES	EPAC2 antag	EPAC1 ag val
CC(C)C[C@H](NC(=O)[C@@H](COC(C)(C)C)NC(=O)[C@H](Cc1ccc(O)cc1)NC(=O)[C@H](CO)NC(=O)[C@H](Cc1c[nH]c2ccccc12)NC(=O)[C@H](Cc1cnc[nH]1)NC(=O)[C@@H]1CCC(=O)N1)C(=O)N[C@@H](CCCN=C(N)N)C(=O)N1CCC[C@H]1C(=O)NNC(N)=O	0%	-11%
COc1ccc(-c2oc3ccccc3c(=O)c2O)cc1OC	-10%	6%
COCC(=O)N1CCC2(CCCN(C(=O)Nc3cccc(C#N)c3)C2)CC1	-21%	-33%
COc1ccc(C(=O)N2CCC[C@@]3(CCN(Cc4ccncc4)C3)C2)cc1	-4%	-51%
Cc1cc(-c2ccnc(-n3ncc(C(=O)NCC4COCCO4)c3C)n2)c(C)s1 (centres undefined)	-9%	-10%
CCOC(=O)C[C@H]1c2ccccc2S(=O)(=O)N1Cc1cc(OC)c(OC)c(OC)c1	11%	18%
CN1CCN(c2ncc3nc(CCc4ccccc4)c(=O)n(Cc4cccs4)c3n2)CC1	-20%	100µM*
Cc1cc(-c2ccnc(-n3ncc(C(=O)NCC4COCCO4)c3C3CC3)n2)c(C)s1 (centres undefined)	-27%	14%
Oc1ccc(Cl)cc1Cc1cc(Cl)ccc1O	89µM*!	?
OCC1OC(Oc2cccc3cccnc23)C(O)C(O)C1O (centres undefined)	-7%	1%
COc1cccc(Nc2ncc3ncc(=O)n(Cc4cccs4)c3n2)c1	-14%	112µM*
O=S(=O)(O)c1cc(O)c2c(N=Nc3ccc(Nc4ccccc4)c4c(S(=O)(=O)O)cccc34)cc(S(=O)(=O)O)cc2c1	?	9%
CO/N=C(\C(=O)N[C@@H]1C(=O)N2C(C(=O)[O-])=C(C[n+]3ccc(N)n3CCO)CS[C@H]12)c1csc(N)n1	15%	1%
Cc1ccc2c(/C=C/c3c[nH]c4ccccc34)ccnc2c1C	-13%	100µM*
COC(=O)c1c(OC)cc2c(c1C)Oc1c(Cl)c(O)c(Cl)c(C)c1C(=O)O2	4.5µM*	-78%
CC[N+](C)(C)c1ccc(/C=C/c2ccnc3ccccc23)cc1	45µM*	-130%
COc1cc(C=C2CCC/C(=C\c3ccc(O)c(OC)c3)C2=O)ccc1O	-2%	?
CCCCCCC(=O)O[C@H]1CC[C@H]2[C@@H]3CCc4cc(O)ccc4[C@H]3CC[C@]12C	-19%	-111%
CN1CCN(c2ncc3nc(-c4cccs4)c(=O)n(Cc4ccc(F)cc4)c3n2)CC1	2%	13%
Cc1cc(C)c2c(C)ccnc2c1	-4%	26%
CN(C)c1ncc2nc(CCc3ccccc3)c(=O)n(-c3ccccc3)c2n1	-1%	112µM*
CCOC(=O)C1=C(C)NC(C)=C(C(=O)OCC)C1c1ccccc1C=CC(=O)OC(C)(C)C	-24%	-59%
CCCCCCCCCC[n+]1ccc(/C=C/c2c[nH]c3ccccc23)cc1	i	100µM*
COC(=O)[C@@H]1C2CC3c4[nH]c5cc(OC)ccc5c4CCN3CC2C[C@H](OC(=O)c2cc(OC)c(OC)c(OC)c2)C1OC (some centres undefined)	-21%	100µM*
COc1cccc(CN2CCCC(c3nc(-c4ccncc4)ncc3-c3ccccc3)C2)c1O (centres undefined)	-27%	8%
SMILES	EPAC2 antag	EPAC1 ag val
CC(C)c1c(C(=O)N(C)Cc2cccc3ncccc23)cnn1-c1nccc(-c2ccco2)n1	-17%	-19%
Cn1nccc1C(=O)NCC1CCC2(CCN(Cc3ccc(-c4ccc(Cl)cc4)o3)CC2)O1 (centres undefined)	-10%	-4%
COc1ccc(-n2c(=O)c(-c3ccc(Cl)cc3)nc3cnc(N(C)C)nc32)cc1	13%	100µM*
COc1ncc2nc(-c3cccs3)c(=O)n(Cc3cccs3)c2n1	-18%	?
COC(=O)c1c(Cl)c(Cl)c(C(=O)OC)c(Cl)c1Cl	-22%	?
COC(=O)C1=C(C)NC(C)=C(C(=O)OC(C)C)C1c1cccc2nonc12 (centres undefined)	50µM*!	-11%
O=c1c(-c2cccs2)nc2cnc(N3CCOCC3)nc2n1Cc1cccs1	6%	10%
O=C1c2ccccc2C(=O)c2c(O)ccc(O)c21	57%	-23%
COC(=O)[C@]12CCC(C)(C)C[C@@H]1[C@@H]1C(=O)C=C3[C@@]4(C)C=C(C#N)C(=O)C(C)(C)[C@@H]4CC[C@@]3(C)[C@]1(C)CC2	?	15%
FC(F)OC(Cl)C(F)(F)F (centres undefined)	i	35µM*
O=S(=O)(N(Cc1ccccc1)[C@@H](CO)Cc1ccccc1)N(Cc1ccccc1)[C@@H](CO)Cc1ccccc1	-2%	-5%
CCc1oc2ccccc2c1C(=O)c1cc(I)c(O)c(I)c1	63µM*	-36%
CCOC(=O)CCC(=O)O[C@H]1[C@H](O[C@@H]2[C@@H](C)[C@H](O[C@H]3C[C@@](C)(OC)[C@@H](O)[C@H](C)O3)[C@@H](C)C(=O)O[C@H](CC)[C@@](C)(O)[C@H](O)[C@@H](C)C(=O)[C@H](C)C[C@@]2(C)O)O[C@H](C)C[C@@H]1N(C)C	-14%	-3%
COc1ccc(C(=O)N2CCCC(c3nc(SCc4ccccn4)ncc3C)C2)cc1F (centres undefined)	?	-17%
